Compounds without any hit were thinned out: in the full panel of roughly 83,000, 20% have a hit.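 Values shown are percent growth following 48 h exposure of cells in 96-well plates to a single concentration of compound; below 10 was considered active.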 Active and inactive are the calls of the source.
tested on: OVCAR-8 ovarian; assay: NCI-60 one-dose screen, 48 h (100 = growth as untreated, 0 = no growth, -100 = all killed); settings: 10 µM unless noted

| SMILES | growth |
| --- | --- |
| CCNc1cc2c(cc1Br)-c1ccccc1C2=O | 90.1% (inactive) |
| Cn1cc(-c2noc(-c3cn(C)c4ncccc34)n2)c2cc(Cl)ccc21 | 96% (inactive) |
| N#Cc1ccc(-c2ccc(COc3ccc(CC4SC(=O)NC4=O)cc3)cc2)cc1 (centres undefined) | 58.3% (inactive) |
| O=C(N[C@@H]1CCCc2ccccc21)[C@H](CCC(=O)N1CCN(C2CCCCC2)CC1)N1C(=O)[C@@H](N2C(=O)OC[C@@H]2c2ccccc2)[C@H]1/C=C/c1ccccc1 | 54.4% (inactive) |
| CCOC(=O)/C(C#N)=C(\C)CCc1ccccc1 | 103% (inactive) |
| COc1ccc(C(=O)CSc2nccc(Nc3ccc(C(=O)O)cc3)n2)cc1 | 94.8% (inactive) |
| O=C(NCCCCCCCNC(=O)OCc1ccc2c(Cl)cc(Cl)c(O)c2n1)OCc1ccc2c(Cl)cc(Cl)c(O)c2n1 | -8.93% (active) |
| CCN(CCO)CCC(=O)c1ccc([N+](=O)[O-])cc1 | 101% (inactive) |
| CCOC(=O)COc1c(C)cc(SSc2cc(C)c(OCC(=O)OCC)c(C)c2)cc1C | 102% (inactive) |
| CC(C)C1=NOC(=O)C1=Cc1cn(-c2ccco2)nc1-c1ccccc1 | 80.5% (inactive) |
| CCOC(=O)Nc1ccc2c(c1)/C(=N\NC(=S)NC)c1ccccc1-2 | 83% (inactive) |
| COc1ccc(/C=C(/C(=O)c2ccc(Cl)cc2)C(=O)C(F)(F)F)cc1 | 102% (inactive) |
| O=[N+]([O-])c1cccc(N=NNc2cccc([N+](=O)[O-])c2)c1 | 99.5% (inactive) |
| COc1ccc2c(c1)c(-c1noc(-c3cn(C)c4ncc(F)cc34)n1)cn2C | 63.7% (inactive) |
